Experimental data as given in PubChem BioAssay (NCATS).
“And” between values parts separate entries of the source, which are not always exact repeats. Equal entries are not always repeated. Records with an inconclusive call do not appear. The source made the active and inactive calls. The call rests on the fitted dose curve; in most records, active means well fitted curve in the direction sought with a large enough effect; inconclusive means small, poorly fitted or top-dose-only effect, or another doubt; inactive means no such curve, though single readings can be large; an effect the other way counts as inactive or inconclusive.

Assays:
[1] = target: Cellular tumor antigen p53 (Homo sapiens) (UniProt P04637); assay: Primary qHTS for small molecule compounds that upregulate eGFP-tagged delta133p53alpha (in N-terminal) cells. (AID 2060322); conditions: NCI-H358 eGFP-delta133p53alpha fluorescence, 24 h; activation: stronger effect = higher value;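 further: series mostly up to about 56 µM; 0% = DMSO vehicle and 100% = reference activator; nearly all actives have a fitted effect of over 75% in size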
Sequence of Cellular tumor antigen p53 (Homo sapiens) (P04637 whole entry, looked up): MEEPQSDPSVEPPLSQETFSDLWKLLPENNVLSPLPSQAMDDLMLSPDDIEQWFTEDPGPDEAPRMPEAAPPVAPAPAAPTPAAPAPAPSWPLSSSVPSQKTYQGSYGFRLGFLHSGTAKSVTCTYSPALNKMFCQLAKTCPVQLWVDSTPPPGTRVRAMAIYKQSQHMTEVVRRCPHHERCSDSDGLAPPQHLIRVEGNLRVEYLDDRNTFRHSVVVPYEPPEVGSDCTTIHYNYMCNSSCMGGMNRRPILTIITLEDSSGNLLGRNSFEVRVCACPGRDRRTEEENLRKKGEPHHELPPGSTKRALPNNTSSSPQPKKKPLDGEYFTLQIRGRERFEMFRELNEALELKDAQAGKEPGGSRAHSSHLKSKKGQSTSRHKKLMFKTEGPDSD
Summary of the method: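 NCI-H358 cells pre-induced 24 h with 10 ng/ml doxycycline to express N-terminal eGFP-delta133p53alpha, then dosed 24 h at 37C without doxycycline; fixed, Hoechst-stained, GFP intensity by laser scanning cytometry, normalized to DMSO (0%) and 57.5 uM 5-azacytidine (100%).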

[2] = target: Aldehyde dehydrogenase, mitochondrial (Homo sapiens) (UniProt P05091); assay: qHTS for Inhibitors of the Aldehyde Dehydrogenase Family (ALDH2) Primary screen (AID 2061308);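 further: plate controls were vehicle for no effect and reference inhibitor for full effect; nearly all actives have a fitted effect of over 55% in size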
[3] = target: Retinaldehyde dehydrogenase 3 (Homo sapiens) (UniProt P47895); assay: qHTS for Inhibitors of the Aldehyde Dehydrogenase Family (ALDH1A3) Primary screen (AID 2061315);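 further: plate controls were DMSO vehicle for no effect and reference inhibitor for full effect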

C=C1[C@H](OC(C)=O)[C@H]2[C@@H](OC(=O)c3ccccc3)[C@@H](C)C[C@]2(O)[C@@H](OC(C)=O)[C@H](C)/C=C/C(C)(C)C(=O)[C@H](OC(C)=O)[C@H]1OC(C)=O
inactive: activation [1] -3.57% | Potency [2] | Potency [3]

CC(C)C[C@@H]1NC(=O)[C@@H]2C[C@@]34C[C@@H]5[C@@]6(C)CCCC(C)(C)C6CC[C@@]5(C)N(c5ccccc53)[C@H]4N2C1=O (some centres undefined)
inactive: activation [1] 3.82% | Potency [2] | Potency [3]

CN1CCc2nc(C(=O)N[C@@H]3C[C@@H](C(=O)N(C)C)CC[C@@H]3NC(=O)C(=O)Nc3ccc(Cl)cn3)sc2C1
inactive: activation [1] 1.91% | Potency [2] | Potency [3]

CC1=C(CC/C(C)=C/C(=O)O)[C@@]2(C)CCCC(C)(C)C2CC1=O (some centres undefined)
inactive: activation [1] 6.25% | Potency [2] | Potency [3]

C[C@@H]1CC[C@]2(C(=O)O)CC[C@]3(C)C(=CCC4[C@@]5(C)C[C@@H](O)[C@H](O)[C@@](C)(CO)C5CC[C@]43C)C2[C@]1(C)O (some centres undefined)
inactive: activation [1] 29.5% | Potency [2] | Potency [3]

CN1C(=O)N(c2cc(Cl)cc(Cl)c2)C(=O)[C@@]1(C)Cc1ccc(Br)cc1
inactive: activation [1] 5% | Potency [2] | Potency [3]

OCC1=C[C@@H](O)[C@@H]2C=CO[C@@H](O[C@@H]3O[C@H](CO)[C@@H](O)[C@H](O)[C@H]3O)[C@H]12
inactive: activation [1] -32.8% | Potency [2] | Potency [3]

CCOc1nc2cccc(C(=O)O)c2n1Cc1ccc(-c2ccccc2-c2nn[nH]n2)cc1
inactive: activation [1] -1.69% and 19.6% | Potency [2] | Potency [3]
